# Test results published in PMC3315485, “Probing the Informational and Regulatory Plasticity of a Transcription Factor DNA–Binding Domain”.
# Residue numbers refer to the chain shown, from its start.
# Columns and labels:
# Test in all cases: MITOMI; MITOMI, 295 K (22 C); buffer, salt and pH not stated in the material; high values mean tight binding
# Conditions in all cases: protein: ivt; label: fluorescent; dsDNA, one strand shown
# MarA RQR = target: T1, MarA RQR (Escherichia coli, UniProt P0ACH5 1-127, W40R)
# T1 sequence: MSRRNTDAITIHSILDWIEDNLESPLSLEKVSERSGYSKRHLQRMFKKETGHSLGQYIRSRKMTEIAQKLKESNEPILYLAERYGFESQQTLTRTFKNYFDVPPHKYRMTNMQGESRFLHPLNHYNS
# In short: (§1)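 MarA protein variants were produced by in vitro transcription and translation using the RTS E. coli HY kit, with tRNA-lys-bodipy-fl added for fluorescent labelling. Each variant was screened by MITOMI against 64 synthesized versions of the mar binding site, and protein and DNA fluorescence were read on Genepix at 295K. Association constants came from MITOMI, and each site's value is relative to the highest-affinity site for that protein variant.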
# MarA RTR = target: T2, MarA RTR (Escherichia coli, UniProt P0ACH5 1-127, W40R;Q43T)
# T2 sequence: T1 sequence with Q43T
# In short: as §1
# MarA SAR = target: T3, MarA SAR (Escherichia coli, UniProt P0ACH5 1-127, W40S;Q43A)
# T3 sequence: T1 sequence with R40S, Q43A
# In short: as §1
# MarA TRR = target: T4, MarA TRR (Escherichia coli, UniProt P0ACH5 1-127, W40T;Q43R)
# T4 sequence: T1 sequence with R40T, Q43R
# In short: as §1
sequence,measurement,setting,value
ATGTTCCGTTTTGCTAAAT,binding signal,MarA RQR,0.16 Ka relative to the best site of the variant
same,binding signal,MarA RTR,0.207 Ka relative to the best site of the variant
same,binding signal,MarA SAR,0.254 Ka relative to the best site of the variant
same,binding signal,MarA TRR,0.449 Ka relative to the best site of the variant
